Most compounds without a hit are left out; they make up all but 3.1% or so of the library.
MEKK2 WT-MEK5: raises or lowers MEK5 binding to wildtype human MEKK2 PB1 domain; Q9Y2U5; bead flow cytometry, Alexa488-MEK5 binding to MEKK2 WT; actives lie on both sides; binding response (% of control), % at 10 µM; 290,000 compounds, 1.1% hits; in the data active means binding response below about 67% or above about 130%
ATG4B inhibitor: ATG4B (human) cysteine protease inhibition; ATG4B cleavage of LC3-PLA2, NBD-HPC fluorescence, 1 h; inhibition, % at 8.33 µM; 340,000 compounds, 0.51% hits; in the data active means inhibition above about 40%
MEKK3 PB1 HTS: MEKK3-MEK5 PB1 interaction, increase or decrease. Q99759. bead-based flow cytometry, Alexa488-MEK5 binding to MEKK3; actives lie on both sides; 0 = blocked by unlabeled MEK5, 100 = vehicle. binding response (% of control), % at 10 µM. 290,000 compounds, 1.4% hits;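 active means binding response more than 3 SD above or below the average of its plate-row segment, actives on both sides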;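 further: Alexa488 bead fluorescence after subtracting the streptavidin-only scavenger bead signal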
MEKK2 mut-MEK5: signal of MEK5 binding to mutant human MEKK2 PB1 domain; 290,000 compounds, 0.35% hits; bead flow cytometry, Alexa488-MEK5 binding to MEKK2 mutant; AID 1530; percent response, % at 10 µM; in the data active means percent response above about 24%, passing the limit was not always enough
UBC13 inh: human UBC13 polyubiquitination inhibition; UBC13 polyubiquitin chain formation, TR-FRET; inhibition, % at 20 µM; 330,000 compounds, 0.47% hits; AID 485273; in the data active means inhibition above about 45%, passing the limit was not always enough
PREPL inh: inhibitors of human prolyl oligopeptidase-like enzyme PREPL; Q4J6C6; recombinant PREPL, fluorescence polarization activity-based probe; inhibition, % at 5.96 µM; 320,000 compounds, 0.68% hits; AID 2751; in the data active means inhibition above about 43%
Target sequence (Q4J6C6 whole entry, looked up): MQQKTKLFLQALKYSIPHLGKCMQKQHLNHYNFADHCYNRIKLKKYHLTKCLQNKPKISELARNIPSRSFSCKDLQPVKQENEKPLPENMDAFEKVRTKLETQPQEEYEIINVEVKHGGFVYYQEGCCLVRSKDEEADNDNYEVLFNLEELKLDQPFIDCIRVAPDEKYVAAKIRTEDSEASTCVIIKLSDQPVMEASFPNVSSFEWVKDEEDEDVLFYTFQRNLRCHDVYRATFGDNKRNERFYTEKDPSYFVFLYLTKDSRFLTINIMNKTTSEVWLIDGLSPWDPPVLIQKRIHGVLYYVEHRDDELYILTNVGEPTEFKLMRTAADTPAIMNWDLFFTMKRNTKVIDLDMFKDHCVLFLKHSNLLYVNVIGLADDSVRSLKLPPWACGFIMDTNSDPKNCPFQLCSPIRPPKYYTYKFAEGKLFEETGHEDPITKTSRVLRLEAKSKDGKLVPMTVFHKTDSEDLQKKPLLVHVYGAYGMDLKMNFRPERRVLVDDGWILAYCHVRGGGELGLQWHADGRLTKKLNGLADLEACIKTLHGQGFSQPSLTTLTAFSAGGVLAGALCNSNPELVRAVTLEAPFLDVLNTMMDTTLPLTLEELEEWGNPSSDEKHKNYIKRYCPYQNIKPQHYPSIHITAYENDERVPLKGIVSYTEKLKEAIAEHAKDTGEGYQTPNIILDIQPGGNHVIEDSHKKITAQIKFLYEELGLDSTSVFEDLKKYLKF
ATG4B conf: confirmation of human ATG4B inhibitors; 320 compounds, 92% hits; ATG4B protease fluorescent substrate cleavage assay; inhibition, % at 8.33 µM; shares compounds with ATG4B inhibitor; in the data active means inhibition above about 39%
PLA2 counter: PLA2 (human) inhibition in ATG4B counter-screen. AID 588402. inhibition, % at 8.33 µM. 1,600 compounds, 66% hits. shares compounds with ATG4B inhibitor. purified PLA2, NBD-C6-HPC fluorescence, 45 min; in the data active means inhibition above about 50%
Each line names hits and unclear results; the compound was inactive in the other large screens (follow-up assays come after a bar, where shown).

O=C(N[C@H](Cc1ccc(Cl)cc1)C(=O)O)OCC1c2ccccc2-c2ccccc21	ATG4B inhibitor 78 | PLA2 counter 86
CC(C)(C)C1CCC2(CC1)CC(=O)c1ccccc1O2 (stereo not given)	none
CC(=O)N1c2c(cc(Br)cc2S(=O)(=O)N2CCN(c3ccccc3F)CC2)CC1C (stereo not given)	ATG4B inhibitor 55.4 | PLA2 counter 67.5
O=C(COC(=O)c1cc(Cl)ccc1O)NCCNC(=O)COC(=O)c1cc(Cl)ccc1O	none
O=C(C=P(c1ccccc1)(c1ccccc1)c1ccccc1)c1ccccc1-c1ccccc1C(=O)C=P(c1ccccc1)(c1ccccc1)c1ccccc1	none (no result: MEKK2 WT-MEK5, MEKK3 PB1 HTS, MEKK2 mut-MEK5, UBC13 inh, PREPL inh)
O/N=C(/c1ccc(F)cc1)C1CC1c1c(F)cccc1Cl (stereo not given)	ATG4B inhibitor 48.0 | PLA2 counter inactive
CCOC(=O)Cc1c(C)nc2c(-c3ccccc3OC)c(C)nn2c1C	none
Cc1cc(C)cc(-n2c(C)cc(/C=C3\C(=N)N4N=C(CC(C)C)SC4=NC3=O)c2C)c1	ATG4B inhibitor 44.3 | ATG4B conf 45.9 | PLA2 counter inactive
COc1ccccc1Oc1nnnn1-c1ccc(C(N)=O)cc1	none
CCn1c(SCC(=O)Nc2oc(-c3ccccc3)c(-c3ccccc3)c2C#N)nnc1-c1ccco1	ATG4B inhibitor 61 | PLA2 counter 68
CCCN(CCC)C1=CC(=[N+]2CCCC2)CC(C)(C)C1	none
O=Cc1cccc(OCc2cccc3ccccc23)c1	ATG4B inhibitor 61 | PLA2 counter 73
COc1ccc(CN2C(=O)c3ccccc3C(/C=N/OCc3ccc(Cl)cc3)C2=O)cc1 (stereo not given)	none
COc1cccc(CNC(=O)C(C(=O)NCc2cccc(OC)c2)c2ncc(C(F)(F)F)cc2Cl)c1	none
CC(=C\c1ccccc1)/C=C1/SC(=S)N(CCCC(=O)O)C1=O	ATG4B inhibitor 51.9 (no result: PREPL inh) | ATG4B conf 78.0 | PLA2 counter inactive
COc1ccc(OC)c(CN2CCN(c3ccc(S(=O)(=O)N4CCCC4)cn3)CC2)c1	none (no result: MEKK2 WT-MEK5, MEKK3 PB1 HTS, MEKK2 mut-MEK5)
Cn1c(=O)[nH]c(=O)c2[nH]c(CN3CCN(Cc4ccccc4)CC3)nc21	none
Cc1ccc(/C=C2\SC(=S)N(C(Cc3ccccc3)C(=O)O)C2=O)cc1 (stereo not given)	ATG4B inhibitor 47.8 | ATG4B conf 79.4 | PLA2 counter inactive
O=c1[nH]c(NNC(=S)NCc2ccccc2)nc2c1C1(CCCCC1)Cc1ccccc1-2	ATG4B inhibitor 71.8 | PLA2 counter 79.5
Cc1cc(OCC(=O)Nc2ccc(S(=O)(=O)NC3=NCCCCC3)cc2)c(C(C)C)cc1Cl	ATG4B inhibitor 48 | PLA2 counter 56
CC(C)N1CCc2c(sc(NC(=O)c3nc4ccccc4s3)c2C(N)=O)C1	none
Cc1cc(NCc2ccc(F)cc2)nc2cc(Cl)ccc12	ATG4B inhibitor 51.0 | PLA2 counter 74.5
Cc1nc(N2CCN(C(=O)c3ccco3)CC2)c2c3c(sc2n1)CCC3	ATG4B inhibitor 67 | PLA2 counter 71
O=c1cc(-c2ccc(O)c(-c3c(O)cc(O)c4c(=O)cc(-c5ccc(O)cc5)oc34)c2)oc2cc(O)cc(O)c12	ATG4B inhibitor 81.5 | PLA2 counter 76.2
COc1ccc(CN2CCNC(=O)C2CC(=O)N(C)CC2CCOCC2)cc1C (stereo not given)	none (no result: PREPL inh)
O=[N+]([O-])c1ccc(O)c(C=Nc2ccc3nc(-c4ccccc4)[nH]c3c2)c1	ATG4B inhibitor 41.7 | PLA2 counter inactive
Clc1nnc2c3ccccc3ccn12	none (no result: MEKK2 WT-MEK5, MEKK3 PB1 HTS, MEKK2 mut-MEK5, UBC13 inh, PREPL inh)
CC1CCCN(C(=O)C2CCN(c3ncnc4c3nc3n4CCCCC3)CC2)C1 (stereo not given)	none
COc1ccc(OC)c(-c2cc(C(=O)N3CCc4ccccc4C3)no2)c1	ATG4B inhibitor 48.8 | PLA2 counter 56.0
O=C(N/N=C/c1ccccc1Cl)c1nc2ccc([N+](=O)[O-])cc2c(=O)[nH]1	ATG4B inhibitor 40.8 | ATG4B conf 65.8 | PLA2 counter inactive
O=C(CCCn1c(=S)[nH]c2ccc(Br)cc2c1=O)NCc1ccccn1	none
O=C1c2ccccc2C(=O)N1c1ncc(Cc2ccc(Cl)cc2)s1	ATG4B inhibitor 80.4 (no result: UBC13 inh) | PLA2 counter 64.5
Cc1ccc(-c2ccc(/C=C3\C(=O)ON=C3c3ccccc3)o2)c([N+](=O)[O-])c1	ATG4B inhibitor 63.1 | PLA2 counter inactive
O=C(NCc1ccccc1Cl)c1ccc(CS(=O)Cc2ccc(Cl)cc2)o1 (stereo not given)	none
CC(C)(C)OC(=O)N1CCC(C(=O)Nc2ccc(C(=O)N3CCCCC3)cc2)CC1	none (no result: MEKK2 WT-MEK5, MEKK3 PB1 HTS, MEKK2 mut-MEK5, UBC13 inh, PREPL inh)
CC(C)CN(C(=O)c1nn(C)c(=O)c2ccccc12)c1nc2ccccc2s1	none
CCOC(=O)c1ccc(N2C(=O)Cc3ccccc3C2=O)cc1	none
O=S(=O)(c1ccc(F)cc1)c1nc(-c2ccccc2F)oc1N1CCCCC1	ATG4B inhibitor 44 | ATG4B conf 65 | PLA2 counter inactive
CC1CCC(C(C)C)C(OC(=O)COC(=O)c2ccc(N)cc2)C1 (stereo not given)	none
Cn1c(CNC(=O)c2ccc3c(c2)OCO3)nnc1SCC(=O)Nc1ccc(F)cc1	none
O=C(CCc1ccccc1)NCC1(c2ccccc2)CCCC1	none
CN1CCN(C(=O)c2ccccc2NS(=O)(=O)c2ccc(F)cc2)CC1	none (no result: MEKK2 WT-MEK5, MEKK3 PB1 HTS, MEKK2 mut-MEK5)
N#Cc1ccccc1NC(=O)c1ccc2c(Cl)c3c(nc2c1)CCCC3	ATG4B inhibitor 48 | PLA2 counter inactive
c1ccc2c(Nc3ccc(N4CCOCC4)cc3)nc(N3CCOCC3)nc2c1	none
O=C(Nc1nc(-c2ccccc2)cs1)NC1CCCCC1	ATG4B inhibitor 58 | PLA2 counter 66
CC1(C)OC2CC3C4CC(F)C5=CC(=O)C=CC5(C)C4(F)C(O)CC3(C)C2(C(=O)CO)O1 (stereo not given)	none
O=C(N/N=C/c1coc2ccccc2c1=O)c1cccc([N+](=O)[O-])c1	ATG4B inhibitor 46 (no result: UBC13 inh) | PLA2 counter inactive
Nc1c(C(=O)Nc2ccccc2F)sc2nc(-c3ccco3)ccc12	ATG4B inhibitor 47 | PLA2 counter inactive
CCOc1ccc(-c2cn3ccccc3n2)cc1[N+](=O)[O-]	none
OCc1nc2ccccc2n1CC(O)Cn1ccc2ccccc21 (stereo not given)	none
COc1ccc(C)cc1NC(=O)CSc1nnc(COc2ccc(C)cc2)n1Cc1ccco1	none
NC(=O)c1ccccc1OCC(=O)N1CCc2ccccc2C1	none
CCOc1ccc(S(=O)(=O)Nc2ccn(C)n2)cc1	none (no result: MEKK2 WT-MEK5, MEKK3 PB1 HTS, MEKK2 mut-MEK5)

Assay outcomes deposited in PubChem by several laboratories.
